# Results with a measured potency or affinity are listed apart. Calls of active or inactive are those of the source.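 Rule for the calls: active = falling luciferase signal whose fitted half-maximal concentration is at most twice the top tested dose; inconclusive = flat inhibition between 30 and 70% or a poor curve fit; inactive = the rest.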
# Assay: off-target signal loss in HeLa-CEM21 co-culture – HeLa F-luc CTL cells, cherry-picked, counter-screen for HIV-1 Env fusion inhibitor project, dose response (AID 652040);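 note: 0% = median of neutral control wells and -100% = doxycycline 40 µg/mL wells; more negative values mean stronger loss of luciferase signal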
# Conditions: HeLa-F-luc CTL cells with CEM21, firefly luciferase counterscreen; series mostly up to 35 µM; activity change, negative = inhibition: at the top concentration
row,SMILES,"activity change, negative = inhibition"
1,Cc1ccc(Cn2nnnc2CN2CCC(c3nc4ccc(Cl)cc4[nH]3)CC2)cc1,-3.68% (inactive)
2,Cc1ccc(-n2nnnc2-c2cnn(-c3ccc(F)cc3)c2C(F)(F)F)cc1,12.4% (inactive)
3,Cc1ccc(-c2nnc(N3CCN(C(=O)COc4ccccc4)CC3)c3ccccc23)cc1,-11% (inactive)
4,CCc1nnc(NC(=O)[C@@H](NC(=O)c2cccc(S(=O)(=O)N(CC)CC)c2)C(C)C)s1,34% (inactive)
5,O=C1COc2ccc(-c3csc(=Nc4ccc(OC(F)F)cc4)n3CC3CCCO3)cc2N1 (stereo not given),6.16% (inactive)
6,COc1ccccc1N1CCN(Cc2ccc(O)c3ncccc23)CC1,166% [at 8 µM] (inactive)
7,CCOc1ccccc1C(=O)NCC(=O)NNC(=O)CN(C)S(=O)(=O)c1ccc(Cl)cc1,-20% (inactive)
8,COc1ccc(OC2C(=O)N(Cc3ccc4c(c3)OCO4)C2c2cccs2)cc1 (stereo not given),55.8% (inactive)
9,N#Cc1ccc(CN2CCN(C(=O)CNC(=O)Cc3cccc4ccccc34)CC2)cc1,18.8% (inactive)
10,CC(C)(C)c1ccc(-c2noc(CCC(=O)NCC3CCCO3)n2)cc1 (stereo not given),31.3% (inactive)
11,Cn1c(CN2CCCCC2)nc2cc(NC(=O)c3ccc(Cl)cc3)ccc21,11.5% (inactive)
12,Oc1ccc(C=NNc2ccccn2)c(O)c1,42.6% [at 16 µM] (inactive)
13,NC(=S)c1ccc(OCCCc2ccccc2)cc1,6.29% (inactive)
14,COc1cccc(CNc2nc(NCc3ccccc3OC)nc3ccsc23)c1,10.7% (inactive)
15,Clc1ccc(-c2noc(CSc3nnc(-c4ccncc4)n3-c3ccccc3)n2)cc1,18.5% (inactive)
16,COc1ccc(NS(=O)(=O)c2ccc3c(c2)OCCO3)cc1OC,-7.49% (inactive)
17,Cc1ccc2[nH]c3c(N4CCN(Cc5ccccc5)CC4)ncnc3c2c1,7.7% (inactive)
18,CCc1nc(N2CCCCC2)c2oc3ccccc3c2n1,-2.89% (inactive)
19,O=C(CC1C(=O)NCCN1Cc1cccc(F)c1)NC1CCCCC1 (stereo not given),19.9% (inactive)
20,CCCCCCCn1c2c(c(=N)c3c1CCC3)CCCC2,23.5% (inactive)

row,SMILES,"activity change, negative = inhibition"
1,CCCCS(=O)(=O)N1CCN(C(=O)C(=O)c2cccc(C(F)(F)F)c2)CC1,-8.5% (inactive)
2,COc1ccc(-c2cc(C3CCN(c4cc(Cl)nc(N)n4)CC3)[nH]n2)cc1,4.58% (inactive)
3,CN(C(=O)c1cccc(NC(=O)Cc2cccc(NC(=O)C3CCCN(C(=O)C4CCC4)C3)c2)c1)C1CCC1 (stereo not given),-1.03% (inactive)
4,CCc1ccc(-c2nc(CN3CCC(C(=O)NCCc4ccc(OC)c(OC)c4)CC3)c(C)o2)cc1,83.5% (inactive)
5,CC(=O)c1c(C)[nH]c(C(=O)OCC(=O)Nc2c(C)cccc2C)c1C,-5.12% (inactive)
6,C[C@H]1NC(=O)[C@@]2(C)[C@H](c3ccccc3)[C@H]3COc4ccccc4[C@@H]3N2C1=O,44.9% (inactive)
7,CC(=O)C1=C(C)NC(=S)NC1c1ccccc1 (stereo not given),7.35% (inactive)
8,COc1ccc(/C=C/c2cc(-c3ccc(C)cc3)o[n+]2C)cc1,147% (inactive)
9,COc1ccc(NC(=O)CN2CCC(C(N)=O)(N3CCCCC3)CC2)cc1,-14.4% (inactive)
10,Cn1cc(S(=O)(=O)N2CCOCC2)cc1C(=O)Nc1cccc(Cl)c1,4.09% (inactive)
11,COCc1[nH]nc2c1C(c1ccc(F)cc1)N(Cc1ccccc1)C2=O (stereo not given),52% (inactive)
12,CCOC(=O)[C@@H]1[C@H]2COc3cc(OC)ccc3[C@H]2N2C(=O)N(c3cccc(F)c3)C(=O)[C@@]12C,61.2% (inactive)
13,CCN1CCN(S(=O)(=O)c2ccc(Cl)c(C(=O)Nc3ccccc3N3CCCC3)c2)CC1,98.5% (inactive)
14,Cc1cccc(C)c1NC(=O)N1CCN(c2nc3ccccc3s2)CC1,-17.5% (inactive)
15,CCOC(=O)C1CCN(C(=O)c2ccc3c(c2)C(=O)N(c2ccccc2C)C3=O)CC1,3.39% (inactive)
16,O=C(Nc1ccc(S(=O)(=O)N2CCN(Cc3ccccc3)CC2)cc1)c1cnccn1,16.4% (inactive)
17,Cc1cc(Cl)c(S(=O)(=O)N2CCSCC2)cc1OCC(=O)NC1CCCCC1,-0.313% (inactive)
18,CC1CN(S(=O)(=O)c2cc(C(=O)NCCC3=CCCCC3)ccc2Cl)CC(C)O1 (stereo not given),66.4% [at 16 µM] (inactive)
19,CC(OC(=O)c1ccc(NC(=O)CC#N)cc1)C(=O)NCCC1=CCCCC1 (stereo not given),40.1% (inactive)
20,CC1Cc2cc(-c3csc(NC(=O)Cc4cccs4)n3)ccc2N1S(C)(=O)=O (stereo not given),-15.7% (inactive)

# — PubChem BioAssay AID652040 (Broad Institute, 2013)
